Assay outcomes (PubChem BioAssay)
Shown are actives, neighbours in structure and some others; about 4.7% of the full set was active somewhere.
Pyk2 oligo antag: antagonists of Pyk2 self-association, primary screen, Q293 cells, FERM NanoBiT luminescence, HTS; Protein-tyrosine kinase 2-beta (Homo sapiens), Q14289; hits give low values; z-score (the deposit names both 25 µM and 10 µM); 99,000 tested, 0.83% active;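 active = Z-score of -3 or lower, scaled per plate to the spread of control and sample wells; inactive = z-score above -3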;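 also: negative z-score means lost luminescence so less FERM oligomerization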
Target sequence (Q14289 whole entry, looked up): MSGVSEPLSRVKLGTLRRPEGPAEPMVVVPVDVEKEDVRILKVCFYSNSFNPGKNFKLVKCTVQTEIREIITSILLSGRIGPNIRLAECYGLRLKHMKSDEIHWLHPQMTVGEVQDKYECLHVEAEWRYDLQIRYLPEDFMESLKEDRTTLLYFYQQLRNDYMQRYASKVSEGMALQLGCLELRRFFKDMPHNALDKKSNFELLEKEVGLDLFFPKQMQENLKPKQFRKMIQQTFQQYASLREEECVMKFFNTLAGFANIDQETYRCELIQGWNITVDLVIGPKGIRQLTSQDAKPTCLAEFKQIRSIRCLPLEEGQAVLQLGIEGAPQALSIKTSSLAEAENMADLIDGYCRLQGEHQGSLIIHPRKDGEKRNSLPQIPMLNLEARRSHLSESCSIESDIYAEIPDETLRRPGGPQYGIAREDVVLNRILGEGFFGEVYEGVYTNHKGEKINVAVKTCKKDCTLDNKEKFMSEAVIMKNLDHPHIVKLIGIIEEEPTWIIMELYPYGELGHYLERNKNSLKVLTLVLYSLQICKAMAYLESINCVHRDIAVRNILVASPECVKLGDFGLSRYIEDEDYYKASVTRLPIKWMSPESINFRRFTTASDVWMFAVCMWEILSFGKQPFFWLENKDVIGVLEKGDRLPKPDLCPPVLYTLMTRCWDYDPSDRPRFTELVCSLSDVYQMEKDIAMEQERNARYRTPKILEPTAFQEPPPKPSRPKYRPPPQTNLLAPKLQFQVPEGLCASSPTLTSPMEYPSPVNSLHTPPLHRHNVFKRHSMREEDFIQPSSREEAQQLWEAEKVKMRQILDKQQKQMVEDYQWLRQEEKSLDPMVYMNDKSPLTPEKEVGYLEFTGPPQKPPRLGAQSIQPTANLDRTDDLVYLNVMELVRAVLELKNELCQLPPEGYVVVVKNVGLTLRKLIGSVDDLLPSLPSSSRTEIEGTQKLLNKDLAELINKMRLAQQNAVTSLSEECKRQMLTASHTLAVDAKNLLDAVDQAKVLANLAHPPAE
SDO1 yeast rescue: growth rescue of sdo1-depleted yeast, primary screen, S. cerevisiae, bone marrow failure model. S. cerevisiae sdo1-depleted JHY4D growth rescue, OD600 30 h; hits give high values; pdr5 snq2 efflux-pump mutant strain. z-score at 10 µM. 140,000 tested, 0.21% active;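 active = z-score above 3 at both the 24 hr and the 30 hr optical density reads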;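 also: z-score against mean and SD of all compound wells on the same plate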
Cav3 T inh: Cav3.2 calcium influx blockers – cell-based, Fluo-4 calcium fluorescence, FDSS, MLSMR library, primary screen. 100,000 tested, 4% active. B-score at 10 µM. Cav3.2-expressing cells; hits give low values. AID 449739, 2010;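 active = single-dose well whose peak fluorescence ratio is a statistical outlier from its plate by either plate-standardised score or position-corrected B-score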
Plk1 PBD FP: Plk1 polo box domain binding inhibitors, primary screen, biochemical, fluorescence polarization. Serine/threonine-protein kinase PLK1 (Homo sapiens), P53350. 97,000 tested, 0.13% active. Plk1 PBD phosphopeptide binding. AID 693, 2007. inhibition, %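 (tested at about 20 µM)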; in the data active = inhibition above about 34%, passing the limit was not always enough
PLK1 kinase inh: human PLK1 kinase inhibitors, primary screen, biochemical, TR-FRET. 97,000 tested, 0.53% active. Serine/threonine-protein kinase PLK1 (Homo sapiens), P53350. recombinant PLK1 kinase, TR-FRET peptide phosphorylation. inhibition, % at 10 µM;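 active = inhibition of 50% or more in the single-concentration screen; inactive = inhibition below 50%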;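 also: 0% = DMSO max control and 100% = H-89 dihydrochloride min control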
hDAT+cocaine: changed hDAT dopamine uptake under cocaine IC80, either direction, primary screen, cocaine antagonist project, cell-based, LLC-PK1 hDAT, [14C]-dopamine uptake, MLSMR; AID 449768, 2010; B-score at 10 µM; 110,000 tested, 1.3% active; LLC-PK1 hDAT cells, [14C]-dopamine uptake with cocaine IC80; actives deviate in either direction; Sodium-dependent dopamine transporter (Homo sapiens), Q01959;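 active = Z score or B-score, a plate-position-corrected score, falls beyond the plate's 99.7% confidence bounds, in either direction; inactive = both scores lie inside the 99.7% bounds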;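 also: scored against the spread of the other compound wells on the same plate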
Active calls of the source: *; . = no result shown.

SMILES | Pyk2 oligo antag | SDO1 yeast rescue | Cav3 T inh | Plk1 PBD FP | PLK1 kinase inh | hDAT+cocaine
c1ccc(Nc2nc(-c3cccs3)cs2)nc1 | -0.12 | -3 | -5* | -7 | -9 | 2.2
COc1ccc(CNC(=O)C(c2ccc(C)o2)N(C(=O)c2csnn2)c2ccc(C(C)C)cc2)cc1 (stereo not given) | -0.89 | -1.1 | -7.1* | -16 | -14 | 1.1
O=C(Nc1ccc(N=Nc2ccccc2)c(NC(=O)C2CCCO2)c1)C1CCCO1 (stereo not given) | . | -1.8 | . | . | . | .
Cn1cccc1-c1nc2ccc(NC(=O)c3ccccc3)cc2[nH]1 | -0.54 | 0 | -3 | -14 | -12 | 1.6
CCOc1cc(C)c(Cl)cc1S(=O)(=O)N(C)C | -0.64 | 0.66 | -1.6 | 12 | 0 | -0.62
CCc1cccc(C)c1NC(=S)NCC(c1cccnc1)N1CCOCC1 (stereo not given) | . | 0.03 | . | . | . | .
COCc1c(C(=O)N2CCN(c3ccc(C(F)(F)F)cn3)CC2)oc2ccccc12 | 0.63 | -0.94 | -4.7* | 14 | -7 | -0.93
O=C(O)C1=C[C@@H](c2coc3ccccc3c2=O)C[C@@H](OCCCCO)O1 | . | . | 0.36 | . | . | -0.53
COc1ccc(-c2c(-c3ccsc3)oc3ccc(N4CCOCC4)cc23)cc1 | . | . | 0.33 | . | . | -0.035
COC(=O)CSc1nnc(-c2ccncc2)o1 | 0.15 | 0.37 | -0.41 | -6 | -6 | 0.036
COc1ccnc(CS(=O)c2nc3cc(OC(F)F)ccc3[nH]2)c1OC (stereo not given) | . | . | -0.059 | . | . | 0.23
c1ccc(-c2nc(NCc3cccnc3)c3ccccc3n2)cc1 | -3.7* | -1.2 | -1.1 | -18 | -7 | 0.32
Cn1nc(-c2ccc(C(=O)Nc3cccc(Cl)c3)cc2)c2ccccc2c1=O | 0.4 | -1.1 | 0.44 | -25 | -4 | -1*
COc1ccc([N+](=O)[O-])cc1NC(=O)C(C)Sc1nc(-c2ccccc2)cs1 (stereo not given) | . | 0.74 | . | . | . | .
CCn1c(SCc2nc(-c3ccccc3)no2)nc2ccccc21 | . | -1.2 | -3.4* | 3 | -10 | 1.1
CCOC(=O)C1CCCN(C(=S)Nc2cccc(Cl)c2C)C1 (stereo not given) | . | 0.39 | . | . | . | .
COc1ccc(N/C(C)=C/C(=S)Nc2ccccc2)cc1 | . | -0.14 | . | . | . | .
CCOC(=O)c1c(-c2ccccc2)nnn1-c1nc(OCC)nc(N2CCCCC2)n1 | -1.6 | -1.1 | -7.6* | . | . | 1.8*
O=S(=O)(Nc1ccc(Cc2ccncc2)cc1)c1ccc(Cl)c(Cl)c1 | -3* | -2.4 | -0.92 | -31 | -6 | 0.64
CCOC(=O)C1CCCN(CC(=O)Nc2c(C(=O)OC)[nH]c3ccc(C)cc23)C1 (stereo not given) | -0.74 | -1 | -1 | -17 | -10 | 1.9
COC(=O)C1=C(N)N(c2ccccc2C(F)(F)F)C2=C(C(=O)CCC2)C1c1ccc2c(c1)OCO2 (stereo not given) | -4.3* | -1 | 0.37 | 17 | -21 | -0.08
CCCCCn1c(NC2CCCCC2)nc2c1c(=O)[nH]c(=O)n2C | . | . | -1.3 | . | . | 2.9*
Cc1cc(C)n(-c2ccc(C(=O)OCC(=O)Nc3ccc(Cl)cc3[N+](=O)[O-])cc2)n1 | . | 0.05 | . | . | . | .
COc1ccc(NC(=O)CCc2nc(-c3ccc(C)cc3)no2)cc1Cl | 0.43 | -0.06 | -0.77 | -17 | -16 | -0.47
CCOc1ccc2c(c1)n([O-])c1c([n+]2=O)CCCC1 | -0.6 | 1.4 | 1.1 | . | . | 0.73
SMILES | Pyk2 oligo antag | SDO1 yeast rescue | Cav3 T inh | Plk1 PBD FP | PLK1 kinase inh | hDAT+cocaine
CCOc1cc(S(=O)(=O)n2cc(-c3ccc(F)cc3)c(N)n2)cc(OCC)c1OCC | -0.48 | -0.41 | -5.5* | -11 | 4 | 0.77
Cn1c(SCc2cccc3ccccc23)nnc1-c1ccco1 | -0.71 | -0.53 | -2.2 | -18 | -9 | 2.7*
CC(C)CCNC(=O)[C@H](CSCc1ccccc1)N1Cc2ccccc2C1=O | . | -0.51 | -3.8* | . | . | 0.63
CCS(=O)(=O)c1nc(S(=O)(=O)c2ccc(Cl)cc2)c(N2CCc3ccccc3C2)s1 | . | -0.03 | . | . | . | .
O=C1O[C@@H]([C@H](O)CO)C(O)=C1O | . | . | -2.1 | . | . | 0.0053
CN1CCN(C(=O)C2=C[C@H](c3ccccc3)C[C@H](OCc3ccc(CO)cc3)O2)CC1 | . | . | -2.5 | . | . | 1.4
O=C(O)C1C2CC3C(OC(=O)C31)C2Cl (stereo not given) | . | 0.33 | . | . | . | .
O=C(c1cnn2c(C(F)(F)F)cc(-c3ccco3)nc12)N1CCCc2ccccc21 | -0.61 | -0.27 | -2.2 | 15 | -11 | 1.9*
CCOC(=O)c1c(CN(C)C)n(-c2ccc(C)cc2)c2cc(Br)c(O)cc12 | . | -1.6 | . | . | . | .
O=C1COc2ccc(-c3csc(=Nc4ccc(OC(F)F)cc4)n3CC3CCCO3)cc2N1 (stereo not given) | -1.1 | -1.4 | -1.4 | -14 | -4 | 1.2
CNC(=O)Nc1ccc2snnc2c1 | . | -0.24 | 0.84 | -35 | 14 | -1.8
CCC(c1nnnn1Cc1ccco1)N(CCc1ccccc1)Cc1cc2cc(C)ccc2[nH]c1=O (stereo not given) | 0.48 | . | -2.2 | . | . | 0.14
CCOC(=O)c1cnc2ccc(OC)cc2c1Nc1ccc2c(c1)OCCO2 | -4* | -1.9 | -3.4 | -20 | 2 | -0.13
CCN(CC)C(=S)Nc1cc(C(=O)OC)ccc1C(=O)OC | . | -0.25 | . | . | . | .
Cc1nn(-c2ccccc2)c(Cl)c1CN(C(=O)CCl)c1ccc(Cl)cc1 | -1.5 | -1.2 | . | . | . | .
CCn1c(CCNC(=O)c2cccs2)nnc1SCC(=O)Nc1cccc(Cl)c1 | -0.91 | -0.64 | -1.3 | -1 | -7 | 1.1
Cc1cccc(OCC(=O)N/N=C/CC(C)c2ccccc2)c1C (stereo not given) | . | -0.38 | . | . | . | .
CCOc1ccc(CCNC(=O)c2ccc(N3CCCC3=O)cc2)cc1OCC | 1.6 | 0.15 | 0.06 | -6 | -4 | -7.7*
Cn1c(SC(C(=O)Nc2ccc(F)cc2)c2ccccc2)nc2ccccc21 (stereo not given) | . | -1.1 | . | . | . | .
CCOC(=O)c1cc2c(C)n(-c3ccc(C)cc3)c(C)c2ccc1=O | -0.67 | -2.4 | -7.4* | -6 | -9 | -0.038
CCCOC(=O)c1ccc(-c2c(C)noc2-c2ccc(OC)cc2O)o1 | -2.9 | -1 | -4.4* | -2 | -10 | 2.8*
O=C(NC1CCCCC1)C(c1ccccc1)N(Cc1ccco1)C(=O)Cn1cnc2ccccc21 (stereo not given) | 0.32 | 0.58 | -5.9* | -9 | -7 | -0.015
CCOC(=O)c1c(-c2ccc(C)o2)csc1NC(=O)CSc1nnc(C)s1 | 0.97 | -1.1 | -6.2* | -19 | -7 | 0.85
COc1ccc(Oc2coc3c(CN4CCOCC4)c(O)ccc3c2=O)cc1 | 1.9 | 1.8 | 0.00012 | -25 | -4 | -7.4*
